What was measured:
Assay in all cases: PBM binding z-score (relative to random genomic background probes); higher = stronger binding; sequences stand for … in GC…GCGATTGACAGCGTAGAATGAAGG
[1] = tested on: FXR:RXRa (NR concentration 270 nM, RXRa partner concentration 90 nM)
Outline: (§1)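 Each nuclear receptor dimer, without ligand, was incubated for 1 h on custom Agilent 4×180K protein-binding microarrays. Binding was detected with antibodies against each partner (one per run), and scanned fluorescence was regression-normalized. The binding z-scores are referenced to random human genomic background probes.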

[2] = tested on: LXRa:RXRa (NR concentration 270 nM, RXRa partner concentration 90 nM)
Outline: as §1

[3] = tested on: LXRa homodimer (NR concentration 270 nM)
Outline: as §1

[4] = tested on: LXRb:RXRa (NR concentration 270 nM, RXRa partner concentration 90 nM)
Outline: as §1

[5] = tested on: LXRb homodimer (NR concentration 270 nM)
Outline: as §1

[6] = tested on: PPARa:RXRa (NR concentration 270 nM, RXRa partner concentration 90 nM)
Outline: as §1

[7] = tested on: PPARg:RXRa (NR concentration 180 nM, RXRa partner concentration 90 nM)
Outline: as §1

[8] = tested on: PPARg:RXRa 270nM:90nM, anti-RXR (NR concentration 270 nM, RXRa partner concentration 90 nM)
Outline: as §1

[9] = tested on: PPARg:RXRa 30nM:10nM, anti-RXR (NR concentration 30 nM, RXRa partner concentration 10 nM)
Outline: as §1

[10] = tested on: PPARg:RXRa 90nM:30nM, anti-RXR (NR concentration 90 nM, RXRa partner concentration 30 nM)
Outline: as §1

[11] = tested on: PPARg:RXRa DBDmut IVT, anti-RXR (DBD mutation: RXRa K156A/R161A, NR concentration 270 nM, RXRa partner concentration 90 nM)
Outline: as §1

[12] = tested on: PPARg:RXRa IVT, anti-PPARg (NR concentration 270 nM, RXRa partner concentration 90 nM)
Outline: as §1

[13] = tested on: PPARg DBDmut:RXRa IVT, anti-PPARg (DBD mutation: PPARg1 K132A/R137A, NR concentration 270 nM, RXRa partner concentration 90 nM)
Outline: as §1

[14] = tested on: PPARg DBDmut IVT, anti-PPARg (DBD mutation: PPARg1 K132A/R137A, NR concentration 270 nM)
Outline: as §1

[15] = tested on: PPARg homodimer (NR concentration 180 nM)
Outline: as §1

[16] = tested on: PXR:RXRa (NR concentration 270 nM, RXRa partner concentration 90 nM)
Outline: as §1

[17] = tested on: PXR homodimer (NR concentration 270 nM)
Outline: as §1

[18] = tested on: RARa:RXR (NR concentration 270 nM, RXRa partner concentration 90 nM)
Outline: as §1

[19] = tested on: RARa homodimer (NR concentration 270 nM)
Outline: as §1

[20] = tested on: RARb:RXRa (NR concentration 270 nM, RXRa partner concentration 90 nM)
Outline: as §1

| Sequence | PBM binding z-score [1] | PBM binding z-score [2] | PBM binding z-score [3] | PBM binding z-score [4] | PBM binding z-score [5] | PBM binding z-score [6] | PBM binding z-score [7] | PBM binding z-score [8] | PBM binding z-score [9] | PBM binding z-score [10] | PBM binding z-score [11] | PBM binding z-score [12] | PBM binding z-score [13] | PBM binding z-score [14] | PBM binding z-score [15] | PBM binding z-score [16] | PBM binding z-score [17] | PBM binding z-score [18] | PBM binding z-score [19] | PBM binding z-score [20] |
| --- | --- | --- | --- | --- | --- | --- | --- | --- | --- | --- | --- | --- | --- | --- | --- | --- | --- | --- | --- | --- |
| AGAATGAGGTTATTAAGATCAGGGAATTGCGGTC | 1.82 | 1.51 | 0.178 | 1.26 | -0.237 | 2.39 | 1.44 | 1.72 | 0.425 | 0.999 | 3.22 | 2.5 | 1.04 | 0.418 | 1.11 | 1.48 | 0.762 | 1.56 | 0.273 | 1.46 |
| TAGCCTAGGTCATTCGGGCCAGTATAGTGTCGGC | 4.65 | 3.71 | 1.53 | 2.35 | 0.458 | 3.55 | 1.61 | 2.21 | -0.0237 | 1.26 | 1.8 | 2.76 | -0.115 | -0.745 | 0.969 | 2.11 | 0.189 | 2.39 | -0.428 | 3.74 |
| AGAATGAGGGCACGCTGAGTTGATAGCAGAGTAG | 1.27 | 1.11 | -0.448 | 0.487 | -0.735 | 2.7 | 2.69 | 2.62 | 0.921 | 1.87 | 5.59 | 4.73 | 1.66 | 0.551 | 0.535 | 1.48 | 0.452 | 1.18 | -0.371 | 2.62 |
| TCAGATAGGTAAAAGGTGAAAGTCGGTGTGGTAA | 2.12 | 1.87 | 0.408 | 2.01 | 0.00585 | 4.67 | 6.03 | 6.8 | 6.55 | 7.29 | 3.61 | 3.39 | 0.424 | 0.558 | 1.78 | 1.84 | 0.95 | 2.63 | 1.51 | 2.02 |
| GTACCAAGGTGAATGGGTCGTTGATGAGTAGGCG | 0.456 | 0.288 | -0.238 | 0.0453 | -0.983 | 1.71 | 1.26 | 1.19 | 0.195 | 0.732 | 1.52 | 2.44 | 0.0637 | -0.57 | 1.22 | 0.325 | 0.284 | 0.784 | 0.00879 | 1.64 |
| CCTCGGAGGACAACTGGAGGTCAGAGCTGCCAGA | 1.53 | 3.1 | 5.05 | 1.94 | -0.251 | 1.99 | 0.231 | 0.569 | -0.723 | 0.0567 | 0.198 | 0.595 | -1.19 | -1.87 | 2.05 | 2.52 | 0.545 | 2.84 | 0.162 | 3.07 |
| ATCTCTAGGTAACCAAGTTCAGTGATTGCCGAAC | 0.358 | 0.717 | 0.794 | 0.577 | 0.713 | 1 | 0.254 | 0.803 | 0.204 | 0.579 | 3.9 | 2.88 | 1.17 | 1.33 | 0.823 | 1.96 | 2.46 | 0.708 | 0.307 | 1.18 |
| GCGACTAGGGCAAAGCAGGTTACCATAAGGTTGG | 0.0913 | 0.121 | -0.0293 | -0.376 | -1.03 | 1.17 | 1.63 | 1.77 | -0.187 | 0.722 | 4.76 | 4.23 | -0.472 | -0.903 | 0.0824 | 0.293 | -0.481 | 0.775 | -1.2 | 1.1 |
| TCTCCGAGGACACGAAAGGTCAGAGCTCGACATC | 3.26 | 3.9 | 2.63 | 3.48 | 0.562 | 3.68 | 1.53 | 2.82 | 2.39 | 2.44 | 1.67 | 1.97 | 0.778 | 0.343 | 2.54 | 4.22 | 0.558 | 4.27 | 0.52 | 4.47 |
| ATCTCTAGGTAAAAGTTCAGTTAATCCCGAGGAT | 1.31 | 1.89 | 1.81 | 1.34 | 1.19 | 4.56 | 8.35 | 7.9 | 8.17 | 8.69 | 1.85 | 3.99 | 1.85 | 1.29 | 2.13 | 2.28 | 2.02 | 1.85 | 1.39 | 2.24 |
| TAGCCTAGGTCATTCGGCCAGTATAGTACGCATC | 4.5 | 3.51 | 1.18 | 2.52 | 0.814 | 3.48 | 2.78 | 2.43 | 0.539 | 1.55 | 1.85 | 2.83 | -0.386 | -0.398 | 0.361 | 1.39 | -0.455 | 2 | -0.658 | 3.6 |
| GCGACTGGGGCAAAGCAGGGTACCATAAGGTTGG | -0.153 | -0.295 | -0.964 | -0.249 | -1.01 | 0.981 | 0.93 | 0.904 | -0.207 | 0.227 | 3.87 | 3.24 | -0.359 | -0.643 | -0.201 | -0.102 | -0.367 | 0.315 | -0.579 | 0.894 |
| CTTCCAAGGTCAGCAGGTCAGTGAAAGCGACGTG | 5.62 | 4.48 | 0.986 | 3.24 | 0.067 | 4.87 | 3.78 | 4.64 | 1.14 | 3.27 | 3.41 | 3.82 | -0.278 | -0.339 | 3.61 | 3.42 | 0.858 | 4.68 | 1.77 | 5.26 |
